This is part of a sample that, as a whole, favours compounds with a hit. Of some 83,000 tested, about 20% had one in any assay.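 Single-dose data. Exposure time 48 hours. Values below 10 considered active.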 Active and inactive are the calls of the source.

This assay concerns IGROV1 ovarian. Nature of the assay: NCI-60 one-dose screen, 48 h (100 = growth as untreated, 0 = no growth, -100 = all killed). To be noted: 10 µM unless noted. The protocol:
Growth inhibition of the IGROV1 human tumor cell line is measured as a screen for anti-cancer activity. Cells are grown in 96 well plates and exposed to the test compound for 48 hours. Compounds are tested at a single concentration, which is 10^-5 M for most compounds. The reported endpoint is percent growth (GI% or GIPRCNT), where numbers from 0 - 100% represent growth inhibition, and numbers from -100% - 0 represent cell death. For example, a value of 40 represents 60% growth inhibition. A value of 0 means no net growth occurred over the course of the experiment. A value of -40 indicates 40% of cells at the beginning of the experiment died by the end of the experiment. A value of -100 means all cells are dead at the end of the experiment.
NCI-60 Human Tumor Cell Lines Screen was performed using the standard one-dose NCI protocol, which is described in more detail at https://dtp.cancer.gov/discovery_development/nci-60/default.htm.
Compounds with GIPRCNT values below 10 were considered active. Activity score was based on GIPRCNT using the following formula: […]
Score is 0 for GIPRCNT values of 100 or above, 50 for GIPRCNT values of 0, and 100 for GIPRCNT values of -100.
On to `S=C1NC2(c3ccccc3)CCC(=S)N2c2ccccc21` (stereo not given), for which the growth is 106% (inactive).

As to `C#CCn1cc(C=C2C(=O)N(C)C(=O)N(C)C2=O)c2cc(Cl)ccc21`, the growth was 102% (inactive).

`COC(=O)c1c2c(c(C)[n+]([O-])c1C)C(=O)C=C(NCc1ccccc1)C2=O`: the growth is -56.6% (active).

Regarding `NNC(=O)CNC(=O)Nc1n[nH]c(=S)s1`, the growth was 102% (inactive).

Take `COc1cc(CNC(=O)Cc2ccccc2)ccc1OCc1cn(-c2ccc(F)cc2)nn1`: the growth is 106% (inactive).

As for `Cc1c(-c2noc(-c3ccc([N+](=O)[O-])cc3)n2)no[n+]1[O-]`, the growth is 89.4% (inactive).

Consider `CCCCN1CCN(c2ccc3nc(-c4ccc5nc(-c6ccc(OC)c(OC)c6)[nH]c5c4)[nH]c3c2)CC1`, for which the growth was -13.2% (active).

`COc1cc2nc(NC3CCC3)nc(NC3CCN(C(C)C)CC3)c2cc1OC`: the growth was 75.1% (inactive).

For the compound `O=C(c1ccccc1)N(CCc1ccc(Cl)cc1)C(=S)N(C(=O)c1ccccc1)c1ccccc1`, the growth is 116% (inactive).

As for `CCOC(=O)C(CC(=O)O)=C(C(=O)OCC)C(=O)OCC`, the growth is 111% (inactive).

As to `O=C(Nc1ccc(F)cc1F)c1cc(Cl)ccc1O`, the growth was 19.3% (inactive).

In the case of `Cc1cc(Nc2ccc(OCc3ccccc3)cc2)nc2cc(O)ccc12`, the growth was 60.5% (inactive).

As to `CCN1CCN(C(=S)SCC(=O)Nc2nc3ccc(C)cc3s2)CC1`, the growth was 72% (inactive).

Take `CC[C@H](C)[C@@H](C(=O)OC)n1cc(CNC(=O)[C@@H](Cc2ccccc2)NC(=O)OCc2ccccc2)nn1`: the growth is 92.2% (inactive).

With `C=C1C(=O)O[C@H]2[C@H]1CC/C(COC(=O)/C=C\C(=O)O)=C\CC[C@@]1(C)O[C@@H]21`, the growth was 107% (inactive).

For `COc1cccc2cc(N(C)c3nc(C)nc4ccsc34)ccc12`, the growth is 15.5% (inactive).

For `COc1ccc(N)c(-c2cc3c(c4c2[nH]c2ccc(OC)cc24)CCCC3)c1`, the growth is 71.1% (inactive).

As for `Nc1cccc(Nc2cc(S(=O)(=O)O)c(N)c3c2C(=O)c2ccccc2C3=O)c1`, the growth is 106% (inactive).

On to `CN(C)c1ccc(N=Cc2ccc(N3CCOCC3)cc2)cc1`, for which the growth was 117% (inactive).

With `O=C(NN1C(=O)CSC1c1ccc(Cl)cc1)c1[nH]c2ccc(F)cc2c1-c1ccccc1` (stereo not given), the growth was 36.8% (inactive).

As to `CN1C(=O)N(C)C2C1NN=c1s/c(=C\c3ccc(Cl)cc3Cl)c(=O)n12` (stereo not given), the growth was 16.4% (inactive).

As to `O=c1oc2ccc(Br)cc2c(=O)n1-c1ccc(Cl)cc1F`, the growth is 15.7% (inactive).

Turning to `O=C(Nc1ccc(N2CCNCC2)cn1)c1[nH]ncc1Nc1ncnc2sc3c(c12)CCC3`, the growth is 77.6% (inactive).

Consider `O=C(c1nc2ccccc2[nH]1)C1[C@@H](c2cccc(O)c2)C2CC3CCCCC3N2[C@@]12C(=O)Nc1cc(Cl)ccc12` (stereo not given in full), for which the growth is 38.8% (inactive).

For `OC(CNC1CCCCC1)Cn1c2ccc(I)cc2c2cc(I)ccc21` (stereo not given), the growth is 70.8% (inactive).

For the compound `O=c1oc2ccc(Br)cc2c(=O)n1-c1ccc(Br)cc1F`, the growth was 9.59% (active).

As for `COc1ccc(C2C3=C(COC3=O)N(CCO)c3cc4c(cc32)CCC4)cc1` (stereo not given), the growth was 51.8% (inactive).

Regarding `CC[C@]1(O)C[C@@H]2CN(CCc3c([nH]c4ccccc34)[C@@](C(=O)OC)(c3cc4c(cc3OC)N(C)[C@H]3[C@@](O)(C(=O)OC)[C@H](OC(C)=O)[C@]5(CC)C=CCN6CC[C@]43[C@@H]65)C2)C1`, the growth is 9.76% (active).

Consider `COc1ccc(C2=Nn3c(NN)nnc3SC2)cc1`, for which the growth was 96% (inactive).

In the case of `CCOC(=O)C1=C(C)N=c2s/c(=C\c3ccccc3O)c(=O)n2C1c1ccc(OC)c2ccccc12` (stereo not given), the growth is 16.3% (inactive).

As to `Oc1ccc(-c2nc(-c3ccc4oc5ccc(-c6[nH]c(-c7ccc(O)cc7)nc6-c6ccccc6)cc5c4c3)c(-c3ccccc3)[nH]2)cc1`, the growth was 34.1% (inactive).

With `CNCCNc1nc2ccccc2c2c(=O)c3cc(F)ccc3sc12`, the growth was 37.6% (inactive).

Take `O=C1CCC(N2C(=O)c3cccc(NCCCCCCOc4ccc(Nc5nccc(Nc6ccccc6)n5)cc4)c3C2=O)C(=O)N1` (stereo not given): the growth is 72.5% (inactive).

As for `Cc1ccc2cc3c(N)c4c(C)ccc(C)c4nc3nc2c1`, the growth is 75.8% (inactive).

Consider `Clc1ccc(Nc2scc3[n+]2CCC3)cc1`, for which the growth is 104% (inactive).

Turning to `CCOC(=O)C1(Cc2ccccc2)CCN(Cc2cccc(OC)c2O)CC1`, the growth was -8.64% (active).

With `COC(=O)C1(C)COP(=O)(Nc2ccc(OC)cc2)OC1` (stereo not given), the growth was 108% (inactive).

As to `NCCCNc1nc2ccccc2c2c(=O)c3cc(F)ccc3sc12`, the growth was 20.1% (inactive).

With `O=C(/C=C/c1ccccc1)c1ccc(Nc2nc(NCCO)nc(Nc3ccc(Cl)cc3)n2)cc1`, the growth is 97.3% (inactive).

Take `CCN1C(=O)N(CC)C2C1NC(=S)N2/N=C/C=C/c1ccccc1OC` (stereo not given): the growth was 31.2% (inactive).

The record behind these values is PubChem BioAssay (NCI).
